This passage reports growth results from PubChem BioAssay (NCI).

Test systems include SK-MEL-2 melanoma; EKVX NSCLC; SN12C renal; TK-10 renal; ACHN renal; A498 renal; CCRF-CEM leukemia; MOLT-4 leukemia; SR leukemia; RPMI-8226 leukemia; OVCAR-5 ovarian; OVCAR-4 ovarian; SK-OV-3 ovarian; IGROV1 ovarian; OVCAR-3 ovarian; HS 578T breast; NCI/ADR-RES ovarian; UO-31 renal; CAKI-1 renal; OVCAR-8 ovarian.
Common to all, as to assay: NCI-60 one-dose screen, 48 h (100 = growth as untreated, 0 = no growth, -100 = all killed)
Common to all, as to settings: 10 µM unless noted

Each structure is given as a SMILES string. This is part of a sample that, as a whole, favours compounds with a hit. Of some 83,000 tested, about 20% had one in any assay.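 The test compound was applied at a single concentration to cells in 96-well plates for 48 hours, and percent growth was recorded.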 Unmarked numbers belong to inactive results. Calls of active or inactive are those of the source. How the source made its calls: active means growth percent below 10; inactive means the rest.

For `CC(C)CCC[C@@H](C)[C@H]1CCC2C3=CCn4c(=O)ccc(=O)n4C3CC[C@@]21C` (stereo not given in full), the growth was -57.4% (active) in the assay on SK-MEL-2 melanoma; -82.2% (active) in the assay with EKVX NSCLC; -97.7% (active) with SN12C renal; -83.1% (active) with TK-10 renal; -95.1% (active) in the assay with ACHN renal; -94.8% (active) with A498 renal. Further, the growth with CCRF-CEM leukemia was -2.44% (active); with MOLT-4 leukemia, -23.6% (active); with SR leukemia, -34.6% (active); in the assay with RPMI-8226 leukemia it was -41.5% (active); with OVCAR-5 ovarian, -84.3% (active); with OVCAR-4 ovarian, -32.4% (active). Further, the growth in the assay on SK-OV-3 ovarian is -100% (active); in the assay with IGROV1 ovarian it was -82.4% (active); in the assay on OVCAR-3 ovarian, -96.5% (active); in the assay on HS 578T breast, -12.2% (active); with NCI/ADR-RES ovarian, -28.7% (active).

As for `COc1cc2nc(Nc3ccc(F)cc3)nc(N)c2cc1OC`, the growth is 91% in the assay with SK-MEL-2 melanoma; 106% with EKVX NSCLC; 76.1% with UO-31 renal; 95.2% with TK-10 renal; 101% in the assay with ACHN renal; 102% in the assay on CAKI-1 renal. Further, the growth in the assay with A498 renal was 63.6%; in the assay with CCRF-CEM leukemia it was 81.4%; in the assay with MOLT-4 leukemia, 65.3%; in the assay with SR leukemia, 64.2%; in the assay with RPMI-8226 leukemia, 76.8%; in the assay on OVCAR-8 ovarian it was 93.1%. Besides, the growth in the assay with OVCAR-5 ovarian was 99.1%; in the assay on OVCAR-4 ovarian, 97.7%; with SK-OV-3 ovarian, 110%; in the assay on IGROV1 ovarian it was 107%; in the assay with OVCAR-3 ovarian, 91.3%; with NCI/ADR-RES ovarian it was 87.6%.

Consider `O=C(/C=C/C12c3ccccc3C(c3ccccc31)C1C(=O)N(c3ccccc3)C(=O)C12)c1ccc(Cl)cc1` (stereo not given), for which the growth with SK-MEL-2 melanoma is 22.3%; in the assay on EKVX NSCLC, 22.9%; with SN12C renal, 19.9%; with TK-10 renal, 42.8%; in the assay with ACHN renal, -36.2% (active); in the assay on CAKI-1 renal, 54.2%. Further, the growth with CCRF-CEM leukemia was 13%; in the assay with MOLT-4 leukemia it was 11.9%; in the assay on SR leukemia, 16.9%; in the assay with RPMI-8226 leukemia, 4.68% (active); in the assay with OVCAR-8 ovarian it was 30.7%; in the assay on OVCAR-5 ovarian it was 8.5% (active). Moreover, the growth is 17.6% in the assay with OVCAR-4 ovarian; 10.4% in the assay on IGROV1 ovarian; -53.9% (active) with OVCAR-3 ovarian; 14.1% in the assay with HS 578T breast; 18.1% in the assay on NCI/ADR-RES ovarian.

`Cc1nn(-c2ccccc2)c2c1C(c1ccc([N+](=O)[O-])cc1)C(C#N)=C(N)O2` (stereo not given): the growth is 123% with SK-MEL-2 melanoma; 115% with EKVX NSCLC; 101% in the assay with SN12C renal; 141% in the assay on TK-10 renal; 108% in the assay with ACHN renal; 115% in the assay with CAKI-1 renal. Also, the growth was 111% with A498 renal; 90.3% in the assay on CCRF-CEM leukemia; 101% in the assay with MOLT-4 leukemia; 91.5% with SR leukemia; 74.1% with RPMI-8226 leukemia; 106% with OVCAR-5 ovarian. Also, the growth was 100% with OVCAR-4 ovarian; 107% in the assay on SK-OV-3 ovarian; 82.9% in the assay on IGROV1 ovarian; 122% in the assay with OVCAR-3 ovarian; 104% with NCI/ADR-RES ovarian.

For `NC(N)=N/N=C(/c1ccccc1)c1ccc(N)cc1`, the growth with SK-MEL-2 melanoma was 112%; with EKVX NSCLC it was 88.2%; with UO-31 renal, 95%; in the assay with TK-10 renal it was 135%; with ACHN renal, 107%; in the assay on CAKI-1 renal, -0.33% (active). The growth in the assay on A498 renal was 125%; in the assay on CCRF-CEM leukemia, 124%; in the assay on MOLT-4 leukemia, 107%; in the assay with SR leukemia it was 88.8%; in the assay with RPMI-8226 leukemia it was 150%; with OVCAR-8 ovarian, 108%. In addition, the growth is 103% with OVCAR-5 ovarian; 132% in the assay on OVCAR-4 ovarian; 99.3% in the assay on SK-OV-3 ovarian; 127% in the assay on IGROV1 ovarian; 112% in the assay with OVCAR-3 ovarian; 150% in the assay on HS 578T breast. Moreover, the growth in the assay on NCI/ADR-RES ovarian was 106%.

Turning to `COc1ccc(/C=C2\COc3ccc(O)cc3C2=O)cc1OC`, the growth in the assay with SK-MEL-2 melanoma is 97.1%; in the assay on EKVX NSCLC, 96.3%; with UO-31 renal, 66.6%; in the assay on TK-10 renal it was 93.1%; with ACHN renal, 73%; in the assay on CAKI-1 renal it was 62.3%. For the same compound, the growth is 90.6% in the assay with A498 renal; 3.05% (active) in the assay with CCRF-CEM leukemia; 48% in the assay on MOLT-4 leukemia; 1.44% (active) with SR leukemia; 46.4% in the assay on OVCAR-8 ovarian; 86.8% in the assay on OVCAR-5 ovarian. The growth in the assay on OVCAR-4 ovarian was 92.8%; in the assay on SK-OV-3 ovarian, 93.1%; in the assay on IGROV1 ovarian, 89.5%; in the assay on OVCAR-3 ovarian, 28.4%; with HS 578T breast it was 80.4%; in the assay with NCI/ADR-RES ovarian, 98.4%.

Regarding `CC(C)OCCCNCC(=O)Nc1ccc(S(=O)(=O)c2ccc(NC(=O)CNCCCOC(C)C)cc2)cc1`, the growth was 115% in the assay on SK-MEL-2 melanoma; 101% in the assay with EKVX NSCLC; 90.8% in the assay with SN12C renal; 93.9% in the assay on TK-10 renal; 100% in the assay with ACHN renal; 94.4% in the assay with CAKI-1 renal. In addition, the growth in the assay on A498 renal was 89.5%; in the assay on CCRF-CEM leukemia, 85.1%; in the assay with MOLT-4 leukemia it was 78.1%; in the assay with SR leukemia it was 61.6%; with RPMI-8226 leukemia, 92.8%; in the assay with OVCAR-8 ovarian it was 105%. In addition, the growth in the assay with OVCAR-5 ovarian was 116%; with SK-OV-3 ovarian, 111%; in the assay on IGROV1 ovarian, 75.9%; with OVCAR-3 ovarian it was 105%; with HS 578T breast it was 87.6%; with NCI/ADR-RES ovarian it was 112%.

As for `NS(=O)(=O)c1cnccc1-n1ccc(=O)c(S(N)(=O)=O)c1`, the growth was 81.1% in the assay with SK-MEL-2 melanoma; 90.3% with EKVX NSCLC; 92.6% in the assay with SN12C renal; 83.8% in the assay on TK-10 renal; 93.6% in the assay on ACHN renal; 85.4% in the assay with A498 renal. For the same compound, the growth was 88.5% in the assay on CCRF-CEM leukemia; 76.9% in the assay with MOLT-4 leukemia; 86.5% in the assay with SR leukemia; 60.4% in the assay with RPMI-8226 leukemia; 100% in the assay with OVCAR-8 ovarian; 89.7% in the assay on OVCAR-5 ovarian. Further, the growth was 81.1% in the assay on SK-OV-3 ovarian, 93.3% in the assay on OVCAR-3 ovarian, 64% in the assay with HS 578T breast and 98.5% in the assay on NCI/ADR-RES ovarian.
